High-throughput results from PubChem BioAssay.
Most compounds without a hit are left out; they make up all but 18% or so of the library.
DT40 TDP1 CPT – growth inhibition of DT40 Tdp1-/-;hTDP1 cells with camptothecin (screen for TDP1 inhibitors); chicken DT40 Tdp1-/-;hTDP1 cells + 20 nM CPT, ATP luminescence, 48 h; Potency, µM (top dose mostly 46.2 µM), for the others: at the highest dose activity change, negative = growth inhibition, usual class: inhibitors; hit rate 12% among 420,000; AID 686979; further: potency means the concentration at half of the fitted maximal effect; nearly all actives have a fitted effect of over 55% in size
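Cell growth measured by CellTiter-Glo luminescence after a minimum 48 h, 37 C compound exposure with 20 nM CPT in Tdp1-knockout DT40 cells stably expressing hTDP1, seeded 400/well; qHTS titration format.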
RORg inh – ROR gamma (mouse) transcription inhibition; Drosophila S2 Gal4-RORgamma UAS-luciferase reporter, 20 h; Potency, µM (series often up to 53.6 µM), for the others: at the top dose activity change, negative = inhibition, actives largely listed as inhibitors; P51450; hit rate 5.4% among 310,000; further: potency means the concentration at half of the fitted maximal effect; nearly all actives have a fitted effect of over 60% in size
Target sequence (P51450 whole entry, looked up, the tested form may be a part): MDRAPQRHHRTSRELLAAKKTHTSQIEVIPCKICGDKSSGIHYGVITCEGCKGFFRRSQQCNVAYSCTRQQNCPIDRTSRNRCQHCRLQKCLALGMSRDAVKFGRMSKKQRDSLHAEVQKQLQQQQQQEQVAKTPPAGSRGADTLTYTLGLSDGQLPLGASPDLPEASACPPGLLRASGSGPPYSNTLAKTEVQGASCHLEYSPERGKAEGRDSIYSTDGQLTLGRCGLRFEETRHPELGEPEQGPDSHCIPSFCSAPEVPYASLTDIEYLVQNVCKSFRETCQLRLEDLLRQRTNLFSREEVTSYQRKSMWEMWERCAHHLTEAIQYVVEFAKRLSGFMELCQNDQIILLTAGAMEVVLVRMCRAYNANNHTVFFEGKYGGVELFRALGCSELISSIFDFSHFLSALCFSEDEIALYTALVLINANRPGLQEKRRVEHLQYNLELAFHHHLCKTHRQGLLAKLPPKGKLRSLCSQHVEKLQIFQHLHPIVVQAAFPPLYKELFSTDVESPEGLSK
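Drosophila S2 cells stably expressing Gal4-DBD/mouse RORγ fusion under metallothionein promoter plus UAS-luciferase; compound 1 h, then 700 uM CuSO4 induction for 20 h at ambient temperature; inhibition read as reduced luminescence.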
LDHA inh – LDHA (human) enzyme inhibition; purified LDHA, NADH/diaphorase-resazurin fluorescence; stronger effect = lower value; activity change, % (values are at about 110 or 230 µM); hit rate 0.15% among 480,000; P00338; in the data active means activity change below about -30%; inconclusive means mostly about -25% to -30%;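 further: plate controls were DMSO wells for no effect and wells without enzyme for full effect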
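Enzyme activity of human lactate dehydrogenase 5 (2 nM; 0.06 mM NADH, 0.2 mM pyruvate, 5 min, RT) is measured via a resazurin/diaphorase fluorescence readout of residual NADH.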
IL1B secr inh – inhibitors of inflammasome signaling (IL-1 beta secretion); AID 743279; hit rate 4.7% among 360,000; activity change, % at 57.5 µM; THP-1 LPS/ATP IL-1B secretion, AlphaLISA, 16 h; stronger effect = lower value; in the data active means activity change below about -50%; inconclusive means mostly about -30% to -49%
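Secreted IL-1B measured by AlphaLISA bead assay after 16 h compound exposure of THP-1 cells; compounds (final up to 57.5 uM) added 1 h before LPS (250 ng/mL) and ATP (1.25 mM) stimulation; lower signal means less secretion.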
Gal4-VP16 FLuc – Gal4-VP16 reporter inhibition counter-screen; Drosophila S2 Gal4-VP16 UAS-luciferase, luminescence, 20 h; Potency, µM (highest dose often 53.6 µM), for inactives: top-dose activity, negative = inhibition, hits mostly inhibitors; hit rate 3.5% among 310,000; AID 2546;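 further: Gal4-VP16 expression switched on by copper sulfate through the metallothionein promoter; potency means the concentration at half of the fitted maximal effect; nearly all actives have a fitted effect of over 50% in size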
DT40 TDP1 no CPT – qHTS for Inhibitors of human tyrosyl-DNA phosphodiesterase 1 (TDP1): qHTS in cells in absence of CPT. DT40 Tdp1-/- hTDP1 cells, no CPT, ATP luminescence, 48 h. Potency, µM (series often up to 46.2 µM), without a hit: at the highest dose activity change, negative = growth inhibition, usual class: inhibitors. hit rate 15% among 420,000; further: potency means the concentration at half of the fitted maximal effect; nearly all actives have a fitted effect of over 55% in size
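Camptothecin absent (DMSO only). Human TDP1-complemented DT40 knockout cells, 400 cells/well, 37 °C for minimum 48 hr; ATP measured via CellTiter-Glo, 30 min dark incubation, luminescence.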
An asterisk follows results filed as active; ? = inconclusive; · = no result shown. Unless noted, the call rests on the fitted dose curve; in most records, active means well fitted curve in the direction sought with a large enough effect; inconclusive means small, poorly fitted or top-dose-only effect, or another doubt; inactive means no such curve, though single readings can be large; an effect the other way counts as inactive or inconclusive. Unless noted, on the % scale 0 is the no-effect control and ±100 the full control effect.

SMILES | DT40 TDP1 CPT | RORg inh | LDHA inh | IL1B secr inh | Gal4-VP16 FLuc | DT40 TDP1 no CPT
COc1cc(SC)ccc1C(=O)Nc1c(C)cccc1C | ? | ? | -4 | 21 | -19% | 13µM*
Cc1ccc(-c2[nH]c3ccccc3c2C=O)cc1 | · | · | 1 | · | · | ·
CC(=O)NC(Sc1ccc(Cl)cc1)C(=O)c1ccccc1 (stereo not drawn) | · | · | 5 | · | · | ·
CCOc1ccccc1Nc1nnc(SCC(=O)Nc2nc(-c3ccc(OC)cc3)cs2)s1 | -24% | -42% | -8 | 7 | 2% | -16%
O=C(NC(=S)Nc1ccc(CN2CCOCC2)cc1)c1cccc(F)c1 | ? | · | -4 | -11 | · | ?
O=C(/C=C\c1ccccc1)Nc1ccc(NC(=O)c2ccco2)cc1 | 12µM* | 0% | -15 | 49 | -8% | 23µM*
CCc1cccc(NC(=O)c2sc3nc4n(c(=O)c3c2C)CCC4)c1 | ? | 16% | -4 | 5 | -19% | ?
S=C(NCCc1ccccn1)Nc1ccc(Cl)cc1Cl | -17% | 5µM* | -12 | -13 | ? | ?
COc1ccc(OC)c(CCNC(=O)Cn2cccc2C(=O)c2ccccc2)c1 | 7.3µM* | -14% | -7 | 0 | -1% | ?
CC(C)CCOc1ccc(/C=C(/C#N)c2nc3ccccc3[nH]2)cc1 | · | · | 5 | · | · | ·
COc1ccccc1CNC(=O)C1CCC1 | -5% | -13% | -5 | 28 | 0% | -23%
Cc1cccc(NC(=O)c2nc3ccccc3nc2N2CCCC2)c1 | · | · | 0 | · | · | ·
Clc1cccc(CNc2ccn3nc(-c4ccc(OCCN5CCOCC5)cc4)cc3n2)c1 | 8.2µM* | · | 0 | -5 | · | 12µM*
O=C(OCc1cc(=O)oc2cc(O)ccc12)c1cc(S(=O)(=O)N2CCOCC2)ccc1F | -14% | · | -8 | -103* | · | -23%
CCC(c1nnnn1Cc1ccco1)N(Cc1cc2cc(C)cc(C)c2[nH]c1=O)CC1CCCO1 (stereo not drawn) | 15µM* | 1% | -2 | -24 | -2% | 18µM*
O=C(N/N=C/c1cccc([N+](=O)[O-])c1)c1cccs1 | -10% | -27% | -1 | 0 | ? | -10%
Cn1cc(C(c2ccccn2)c2cn(C)c3ccccc23)c2ccccc21 | ? | ? | 1 | 0 | -18% | ?
O=C(NCN1CCc2ccccc2C1)c1cnccn1 | ? | ? | -1 | 11 | -19% | 23µM*
COc1ccc(-c2nc3cnc(OC)nc3n(-c3ccc(OC)cc3)c2=O)cc1 | 1.3µM* | -2% | · | · | 1% | 0.92µM*
CCOCCCn1c(=O)c2ccccc2n2c(=S)[nH]nc12 | 7% | ? | 0 | -7 | -20% | -13%
Cc1nn2c(SCC(=O)c3cccs3)cc(C(C)(C)C)nc2c1-c1ccccc1 | ? | 10µM* | -1 | 26 | 7.1µM* | ?
C=CCNCc1ccccc1OC | · | · | 3 | · | · | ·
Cc1ccc(C(=O)Nc2cnc3ccccc3c2)cc1 | -9% | 3.2µM* | -1 | -22 | 2.8µM* | -25%
Cc1ccc(C)c(OCCn2cc(/C=C(\C#N)C(=O)NCC3CCCO3)c3ccccc32)c1 (stereo not drawn) | ? | ? | -2 | ? | -8% | ?
O=c1oc2ccccc2c(N2CCCC2)c1NS(=O)(=O)c1ccccc1Cl | · | · | -1 | · | · | ·
SMILES | DT40 TDP1 CPT | RORg inh | LDHA inh | IL1B secr inh | Gal4-VP16 FLuc | DT40 TDP1 no CPT
Cc1nn(-c2ccccc2)c2sc(C(=O)NC3CCN(Cc4ccccc4)CC3)cc12 | · | · | 5 | · | · | ·
CCOC(=O)C1=C(N)n2c(s/c(=C\c3cccs3)c2=O)=C(C(=O)OCC)C1c1cccs1 (stereo not drawn) | 4.1µM* | -1% | 1 | 43 | -1% | 6.5µM*
COc1cc(C2c3c(-c4ccccc4O)n[nH]c3C(=O)N2Cc2ccco2)ccc1OCC(C)C (stereo not drawn) | ? | · | 9 | · | · | 18µM*
C=C1C(=O)O[C@H]2[C@H]1[C@@H](O)CC(=C)[C@@H]1CC(=O)[C@@H](C)[C@H]21 | 5.2µM* | 13µM* | -1 | -92* | ? | 6.5µM*
Cc1cc(OCC(=O)Nc2ccc(N3CCCC3)cc2)cc(C)c1Cl | 2% | 0% | -6 | 3 | 12% | -4%
COc1ccc2c(c1)c(CC(=O)Nc1nnc(C3CC3)s1)c(C)n2C(=O)c1ccc(Cl)cc1 | 15µM* | 3% | -1 | 6 | -10% | 8.2µM*
CCCc1nc(SCC(=O)N2CCCc3ccccc32)c2c(=O)n(C)c(=O)n(C)c2n1 | 26µM* | ? | -8 | 59 | ? | 23µM*
COc1ccc(-c2cc(C3CCN(c4cc(Cl)nc(N)n4)CC3)[nH]n2)cc1 | 23µM* | ? | -3 | ? | -24% | 23µM*
CCOC(=O)/C(=C\c1ccc(OC)c(OC)c1)C(=O)c1cccnc1 | -28% | -18% | -10 | -7 | -2% | ?
CC(=O)N1CCCC1c1nc2ccccc2n1Cc1ccccc1Cl (stereo not drawn) | ? | · | -2 | · | · | 18µM*
COc1ccc(C(=O)CC(=O)C(=O)Nc2cccc(C(C)=O)c2)cc1 | 4% | -22% | 16 | 26 | 5% | ?
CCOC(=O)[C@]12CCCC=C1N(Cc1cccc3ccccc13)C(=O)[C@H](CC(=O)NCc1ccc(OC)c(OC)c1)C2 | ? | · | -1 | -69* | · | 16µM*
O=[N+]([O-])c1cc(S(=O)(=O)Nc2cccc(Cl)c2)ccc1N/N=C/c1cccc(F)c1 | · | · | -1 | · | · | ·
O=C(Nc1ccccc1)C(=O)Nc1ccccn1 | -5% | 2.2µM* | -6 | 11 | 5µM* | -22%
CC(C)Cn1c2c(c(O)c(C(=O)Nn3c(Cc4ccccc4)nc4ccccc4c3=O)c1=O)CCCC2 | 5.2µM* | -20% | -8 | 23 | -9% | 3.7µM*
COc1ccc2[nH]cc(C=O)c2c1 | -7% | 7% | -8 | -7 | 1% | -10%
O=C(CSc1ccc(Cl)cc1)Nc1cc(Cl)ccc1N1CCOCC1 | · | · | -20 | · | · | ·
Cc1cc(S(=O)(=O)Nc2nc(CN3CCOCC3)nc3sc4c(c23)CCC4)ccc1F | ? | · | 2 | 29 | · | 26µM*
O=C(CNC(=O)c1ccccc1Br)N/N=C/c1ccco1 | 4% | -4% | -12 | -11 | 8% | -9%
CC(C)c1ccc(NC(=O)c2cc3c(=O)[nH]c4ccccc4c3n2C)cc1 | 6.5µM* | · | 1 | · | · | 15µM*
